# In all, about 68,000 sequences were measured (“fluorescence intensity (a.u.)”: median about 9,100, highest 2% from about 16,000 on). This is one part of a sample in which the highest values are shown more often than they occur.
# Target: OsWRKY34 (Oryza sativa, UniProt Q0JBA9 1-250)
# Test: protein-binding microarray (RPBM); PBS, 2% BSA, 51.3 ng/ul salmon testes DNA, 50 uM zinc acetate, 200 nM TF, 25 C, 1 h; high values mean tight binding
# Conditions: protein: recombinant; tags: N-terminal polyhistidine and DsRed monomer fusion (pET32a); label: CyDye5-dUTP incorporated in the synthesized complementary strand; 3' TTTTT single-stranded linker to array surface; dsDNA, one strand shown
# Outline: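 A custom Agilent array was converted to double-stranded form by primer extension with Cy5-dUTP and blocked with 2% BSA. Protein at 200 nM in PBS with 2% BSA, salmon testes DNA and 50 µM zinc acetate was applied for 1 h at 25 °C, followed by washing. The proteins were polyhistidine–DsRed N-terminal fusions of transcription factors, expressed in E. coli BL21-CodonPlus and Ni–NTA-purified. The binding signal is per-feature fluorescence intensity (arbitrary units) from an Axon 4000B scanner.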
# Sequence of OsWRKY34 (Q0JBA9 entry or part of it): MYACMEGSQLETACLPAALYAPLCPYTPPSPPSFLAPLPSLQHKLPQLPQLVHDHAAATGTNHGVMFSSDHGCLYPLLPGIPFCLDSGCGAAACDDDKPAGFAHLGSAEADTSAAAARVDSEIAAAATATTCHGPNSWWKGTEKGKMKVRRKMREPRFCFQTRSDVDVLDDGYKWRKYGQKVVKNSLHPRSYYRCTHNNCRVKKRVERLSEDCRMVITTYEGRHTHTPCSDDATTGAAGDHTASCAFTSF
row,Sequence,binding signal
1,GGGTGTAATTTTTGTTTTACATGTACGGAATTTTTTACTCCGGAGTCACCTAGTGCAG,10800 fluorescence intensity (a.u.)
2,GGGGTTAGTTGTCCGTTTTGCATAGTTGGGGATAAAAAATCGGAGTCACCTAGTGCAG,18500 fluorescence intensity (a.u.)
3,CCTTTCGTTTTATATTATAATTCGTTTTGACTTTTTTCTTCGGAGTCACCTAGTGCAG,10500 fluorescence intensity (a.u.)
4,GGTTTGTTCGTGTCTTTTGTGGTGATTGCATTTGATTGGGCGGAGTCACCTAGTGCAG,9920 fluorescence intensity (a.u.)
5,CCTTGCCTAGTCGCTGCTGCTGTTTATAAATTTCAACTCCCGGAGTCACCTAGTGCAG,8810 fluorescence intensity (a.u.)
6,ACCCACCACAACCAGTGATCAGACACCACCTACCGCGCGCCGGAGTCACCTAGTGCAG,8330 fluorescence intensity (a.u.)
7,CTATCGCCACCTTTTGCCTTGATTTCTCCTTATTGCTAAACGGAGTCACCTAGTGCAG,14600 fluorescence intensity (a.u.)
8,CCAAACCCAACCCTCGACGCCAATTAAACACCAATTTTCTCGGAGTCACCTAGTGCAG,8920 fluorescence intensity (a.u.)
9,CACTTCTATTGGTTCTTTGTCTGGGAGTAGCAGCATAAGTCGGAGTCACCTAGTGCAG,8540 fluorescence intensity (a.u.)
10,CTTTTTTCTCTGCGGGTTCTTCAATTATTCAGGGTTTCTTCGGAGTCACCTAGTGCAG,16800 fluorescence intensity (a.u.)
11,GCCCCGAGCGGGCCGAGCTCCCATCGTCTCATCGCCCCAACGGAGTCACCTAGTGCAG,11600 fluorescence intensity (a.u.)
12,TTCTTGGCTTGGCTCCTCTGGTGTTCTTGTGCTCTGGGTTCGGAGTCACCTAGTGCAG,9970 fluorescence intensity (a.u.)
13,CATGTCTATCTTTCTACTATTTATTTTTTTTTGGCAGAGACGGAGTCACCTAGTGCAG,12700 fluorescence intensity (a.u.)
14,GTTAACTTGCTTATATGGTACTAGAAGAAAAACTTAATGGCGGAGTCACCTAGTGCAG,64900 fluorescence intensity (a.u.)
15,AGTAGGAGGGTGGGTATTTGCAACAAAATGACTTATGAGGCGGAGTCACCTAGTGCAG,12800 fluorescence intensity (a.u.)
16,CTCAACCTCTCGGTCGTCGGCCTCGTCCTCCGGGCCGGCACGGAGTCACCTAGTGCAG,12000 fluorescence intensity (a.u.)
17,GAGAGGATGGAGGTGGATGAGGGAGAGGGGCGGGAGACCGCGGAGTCACCTAGTGCAG,9460 fluorescence intensity (a.u.)
18,GGGCGGAGGCGGGGATCGCGGCGGGAGGGGTGGATCCATGCGGAGTCACCTAGTGCAG,17400 fluorescence intensity (a.u.)
19,ACGGCGAGACGGTTTGCGGCGGCGGCGGTGGGGTTGGGATCGGAGTCACCTAGTGCAG,10600 fluorescence intensity (a.u.)
20,ATTTCTTGAACAGTTAAATACTTATAAATCCTTCACTTTTCGGAGTCACCTAGTGCAG,8050 fluorescence intensity (a.u.)
21,GTGGCGACTGTTATCCCTAATTTTGCGGACTTGCTCTGATCGGAGTCACCTAGTGCAG,9800 fluorescence intensity (a.u.)

row,Sequence,binding signal
1,ATTAATTTCGCTTGCTAACACGAGTTTAATCTGCCAATTTCGGAGTCACCTAGTGCAG,10000 fluorescence intensity (a.u.)
2,GCAGCATCACTCCATGTTCTCTCTTCCTACTCTCCATACTCGGAGTCACCTAGTGCAG,16800 fluorescence intensity (a.u.)
3,AAGGTGGGGTCATCATAAATATTTTTTAAGTGAAAATTTTCGGAGTCACCTAGTGCAG,9840 fluorescence intensity (a.u.)
4,TGGTTATGTGCCACAAATCATATATGCAATTTTGACTATACGGAGTCACCTAGTGCAG,9270 fluorescence intensity (a.u.)
5,CGACGGGAGAGGAGGAGCCGGTGGGCGGGGTGGGGCCCACCGGAGTCACCTAGTGCAG,11000 fluorescence intensity (a.u.)
6,CTACACTCCTAATCTCTCTCTCTTTCTCGAGTGGAATCCACGGAGTCACCTAGTGCAG,8970 fluorescence intensity (a.u.)
7,CCGCTACAACACTCAACACCATACCACATGTCATCTCCGTCGGAGTCACCTAGTGCAG,8060 fluorescence intensity (a.u.)
8,TCCGCTCGTTCCTCTCCCGACGAGGGTGGGTGGGGTGGGGCGGAGTCACCTAGTGCAG,22700 fluorescence intensity (a.u.)
9,GTGTGGGGCTTTTAACTTTTTGTCACTTTTAAATTTTAAACGGAGTCACCTAGTGCAG,21300 fluorescence intensity (a.u.)
10,CTGTCTTCACCGTGCCGCTCCTTTCCTTCCATTTCATCTCCGGAGTCACCTAGTGCAG,8440 fluorescence intensity (a.u.)
11,CTTGCACGCGACGGCCTGGCATTTGTGTACGGCACCGCCCCGGAGTCACCTAGTGCAG,8030 fluorescence intensity (a.u.)
12,AATCCATAATTAGTAAATATTTACTGTAGCACCATATTGTCGGAGTCACCTAGTGCAG,9810 fluorescence intensity (a.u.)
13,AGCGATGGTGGTGGTGGTGGTGGTGGTGGCTGGGTTGCTTCGGAGTCACCTAGTGCAG,28200 fluorescence intensity (a.u.)
14,CTAGTTTTGGTCTTGTGATAGGTTATTTGCTTACGATTATCGGAGTCACCTAGTGCAG,9430 fluorescence intensity (a.u.)
15,CTTCTCTTACCTCGGTGGGTGCTTAATGTGCTGGTTTGAACGGAGTCACCTAGTGCAG,8740 fluorescence intensity (a.u.)
16,GCTCTCTTCTCGCCGCCTCGGCCTCGCCGCCGTGGCCGCCCGGAGTCACCTAGTGCAG,9500 fluorescence intensity (a.u.)
17,CTATCAATTCGCTCTATTATGTCGCTCAATTCTCTCTCGCCGGAGTCACCTAGTGCAG,8650 fluorescence intensity (a.u.)
18,TCGGTACTCTTGCTGAAGCAATCCTTTCTTCCTTGCCTAACGGAGTCACCTAGTGCAG,9140 fluorescence intensity (a.u.)
19,CTGTTGTTCTGTATATTGTGGTGGGTGTTGATTTGCGGGTCGGAGTCACCTAGTGCAG,12800 fluorescence intensity (a.u.)
20,CCACCCTTTTTCTCTGCTTCCAGTGTACGTTTTCGAATAACGGAGTCACCTAGTGCAG,9880 fluorescence intensity (a.u.)
21,AATTAACATCACCAATCAGCAATCACCAACCTTGTCATCTCGGAGTCACCTAGTGCAG,8970 fluorescence intensity (a.u.)
